Screening results (PubChem)
Compounds with a hit are over-represented: about 7.3% of the library has one in this group of screens.
HCMV inh – qHTS Assay for inhibitors of the human cytomegalovirus (HCMV); 410,000 tested, 4.5% active; activity change, negative = inhibition, % at 57.5 µM; HFF cells, HCMV-luciferase reporter, 72 h; stronger effect = lower value; AID 1259415, 2018; in the data active = activity change below about -60%; inconclusive = no clear call, values can overlap the other calls; inactive = above about -39%
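After 16 h attachment at 37C, HFF cells received test compound and HCMV-luciferase (1 PFU/cell); reporter luminescence read 72 h later, data normalized against buffer-only and known inhibitor Salinomycin.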
FMDV inh – High Throughput Screening for Foot and Mouth Disease Virus Antivirals. FMDV antiviral cell-based qHTS. Potency, µM (top dose mostly 57.9 µM), without a hit: at the highest dose activity change, negative = inhibition, most hits filed as inhibitors. 410,000 tested, 1.2% active; calls by dose curve; tested in HEK293T cells; also: read-out not given here; potency is read from the fitted curve at half-maximal effect; nearly all actives have a fitted effect of over 45% in size
HCV inh – qHTS Assay for Inhibitors of Hepatitis C Virus (HCV); Huh7.5.1 HCVcc-Cre infection, luciferase reporter, 44 h; Potency, µM (top dose mostly 41.8 µM), without a hit: at the top dose activity change, negative = inhibition, actives largely listed as inhibitors; 340,000 tested, 3.4% active; active = well fitted inhibition curve with a large enough effect; inconclusive = small, poorly fitted or top-dose-only effect, or another doubt; inactive = no such curve, though single readings can be large or run the other way; also: potency is read from the fitted curve at half-maximal effect
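Cells (1,000/well) were plated 4 h before compound, then infected with HCVcc-Cre virus (~0.5 moi). After 44 h further culture, infection was read as luciferase luminescence following a 15 min substrate incubation at room temperature.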
Vaccinia Venus – qHTS for Stage-Specific Inhibitors of Vaccinia Orthopoxvirus: Venus Reporter Primary qHTS | Vaccinia virus Venus reporter expression, fluorescence | Potency, µM (titrated, usually from 36.5 µM), inactives show at the highest dose activity change, negative = inhibition, hits mostly inhibitors | 330,000 tested, 0.46% active; calls by dose curve; tested in A549 cells; also: potency is read from the fitted curve at half-maximal effect; nearly all actives have a fitted effect of over 30% in size
Vaccinia mCherry – qHTS for Stage-Specific Inhibitors of Vaccinia Orthopoxvirus: mCherry Reporter Primary qHTS; Vaccinia virus mCherry reporter infection, fluorescence; Potency, µM (series often up to 36.5 µM), inactives show at the highest dose activity change, negative = inhibition, most hits filed as inhibitors; 310,000 tested, 0.63% active; AID 720579, 2013; calls by dose curve; tested in A549 cells; also: potency is read from the fitted curve at half-maximal effect; nearly all actives have a fitted effect of over 35% in size
An asterisk follows results filed as active; i = inactive; ? = inconclusive; . = not tested or not shown; ! = not active in a repeat; [ ] = another dose, or the depositor's remark. % is scaled to controls: 0 for no effect and ±100 for the full control effect.

SMILES	HCMV inh	FMDV inh	HCV inh	Vaccinia Venus	Vaccinia mCherry
CC(C)NC(=O)N1CCC(c2nc3ccccc3s2)CC1	41.3	-5.0%	7.5%	.	.
COc1cccc(-c2oc3c(c2C#CC2(N)CCCCC2)C(O)CCC3)c1 (centres undefined)	-14.1	?	.	-17.8%	-1.7%
COC(=O)C1C(=O)C2=C(CC1C)NC(C)=C(C(=O)OCCOc1ccccc1)C2c1ccc(C)o1 (centres undefined)	-3.7	-19.8%	12.6µM*	-4.7%	-19.1%
COc1ccc(-n2cc(CNCC3CCOCC3)c(-c3cccc(F)c3)n2)cc1	-88.8*	11.8%	3.7%	.	.
Cc1cc(=O)n(-c2ccccc2)n1C	8.8	-9.7%	-0.7%	?	5.01µM*!
Cc1c(Cl)cccc1NC(=S)NCc1ccccc1	-78.2*	55.6%	-17.4%	-14.1%	-13.9%
O=C(O)Cc1nn(Cc2ccc(Cl)cc2)c(=O)c2ccccc12	-68.9*	-7.6%	11.9%	4.2%	-3.6%
Cc1nn(-c2ccccc2)c2nc(-c3ccccc3)cc(C(=O)N3CCOCC3)c12	80.0	?	?	-12.8%	-7.4%
CC1(C)CCC(c2ccc(Cl)cc2)=C(CN2CCN(c3ccc(C(=O)NS(=O)(=O)c4ccc(N[C@H](CCN5CCOCC5)CSc5ccccc5)c(S(=O)(=O)C(F)(F)F)c4)cc3)CC2)C1	.	.	.	10µM*	?
C=CCOc1c(Br)cc(CNc2ccc(NC(=O)C(C)C)c(OC)c2)cc1OC	-98.2*	?	10µM*	.	.
COc1ccc(C2c3[nH]c4ccccc4c3CCN2C(=O)CCC2CCCC2)cc1 (centres undefined)	-82.5*	-21.5%	.	14.3%	-5.2%
OC(c1ccccc1)(C1CCCCC1)C(CN1CCOCC1)c1ccccc1 (centres undefined)	-38.9	?	?	-19.0%	i
COc1ccc(C(=O)N2CCN(c3ccc([N+](=O)[O-])c(NCCc4ccc(OC)c(OC)c4)c3)CC2)cc1	-99.2*	8.91µM*	1µM*	-20.6%	?
COc1ccccc1-c1noc2c1C(=O)N(Cc1cn(Cc3ccccc3)nn1)CC2	-10.4	-9.1%	.	8.8%	-10.3%
O=C(O)c1ccc(/C=C(\c2nc3ccccc3[nH]2)c2nc3ccccc3s2)cc1	-30.6	-11.4%	27.1%	-16.8%	?
Cc1ccc(C)c(CN2C(=O)c3ccccc3S(=O)c3ccc(C(=O)NCCc4ccc(Cl)cc4)cc32)c1 (centres undefined)	-12.8	-9.6%	.	-16.4%	-18.7%
Fc1ccc(-c2cc3nc(-c4ccccc4)cc(N4CCN(CCN5CCOCC5)CC4)n3n2)cc1	-70.8*	-16.9%	10µM*	-12.8%	-26.2%
Cc1ccc(-c2nn(-c3ccccc3)cc2CO)cc1	-7.7	38.6%	-2.1%	-23.4%	?
NC1(C#Cc2ccc3oc(=O)c(-n4cc(-c5ccsc5)nn4)cc3c2)CCCCC1	-72.5*	-21.1%	?	?	-14.1%
COc1ccc(Br)cc1CN(C)CC(=O)NCc1ccc(F)cc1	-29.6	-26.3%	-25.0%	-13.2%	-11.1%
COc1ccc(-c2nc3c(C#N)c[nH]n3c2NC2CCCCC2)cc1	-27.3	0.0%	.	?	?
NC(CSC1(c2ccc(F)cc2)c2ccccc2-c2ccccc21)C(=O)O (centres undefined)	-67.8*	-20.5%	.	-12.9%	i
COC(=O)c1cnn(-c2ccc(Cl)cc2)c1/C=N/NC(N)=S	?	14.1µM*	?	-20.0%	-2.8%
O=C(Nc1ccc2cn[nH]c2c1)c1c(Cl)cccc1Cl	-94.3*	-8.6%	-17.6%	-20.8%	-23.3%
C/C(=N\Nc1nc(C)cc(C)n1)c1ccc(N2CCOCC2)cc1	-68.6*	-0.2%	-20.1%	.	.
SMILES	HCMV inh	FMDV inh	HCV inh	Vaccinia Venus	Vaccinia mCherry
O=C(NCC(c1cccnc1)N1CCN(c2ccccc2F)CC1)C(=O)Nc1ccc(F)cc1F (centres undefined)	-12.6	-4.9%	.	-26.0%	-20.6%
CCCCS(=O)(=O)/C=C\C1C2C=CC(C2)C1S(=O)(=O)CCCC (centres undefined)	-4.4	2.5%	15.5%	-8.2%	.
CCN1CCN(c2ccc(S(=O)(=O)N3CCOCC3)cc2NC(=O)/C=C/c2ccc(OC)cc2OC)CC1	-29.7	3.8%	7.5%	-21.0%	-11.2%
Cc1ccc(C(NC(=O)C2CCN(CCCOc3ccccc3)CC2)c2ccccn2)cc1 (centres undefined)	-13.7	2.2%	.	-11.5%	-6.8%
O=C(COc1ccc2c(-c3ccccc3)cc(=O)oc2c1)N[C@@H](Cc1c[nH]c2ccc(O)cc12)C(=O)O	19.3	-1.0%	?	-6.4%	2.4%
Cc1ccc([C@H]2C[C@]34CNS(=O)(=O)[C@H]3C[C@H]2O4)cc1	22.6	.	.	.	.
O=C(Nc1ccc(Nc2ccccc2)cc1)c1ccc(Cl)cc1	?	3.9%	?	.	.
Nc1cccc(C#Cc2ccc3c(c2)C(=O)/C(=C/c2ccsc2)O3)c1	4.4	32.2%	2.51µM*	-6.8%	?
CCc1ccc(OCC(=O)NC(NC(=S)Nc2ccccc2C)C(Cl)(Cl)Cl)cc1 (centres undefined)	?	-9.1%	?	?	?
COCCNC(=O)C1CCCN(S(=O)(=O)c2ccc3c(ccn3C)c2)C1 (centres undefined)	7.2	-13.9%	.	1.5%	-3.5%
CCOC(=O)C1(CCOc2ccccc2)CCN(Cc2ccc3nonc3c2)CC1	-14.4	?	10µM*	-12.4%	-16.5%
COc1ccc(Nc2nc(N3CCCCC3)c3ccccc3n2)cc1	-63.9*	25.1µM*	?	?	?
Cc1ccc(C)c(OC2=NS(=O)(=O)c3ccccc32)c1	19.6	35.5µM*	-7.5%	5.4%	-7.2%
O=C(NNc1ccc([N+](=O)[O-])cc1)c1ccccc1Cl	-86.3*	3.5%	6.7%	-8.8%	-13.0%
CCOC(=O)C1(CCOc2ccccc2)CCN(Cc2cccc(F)c2)CC1	-91.4*	?	?	.	.
CCSc1n[nH]c2nc3c(c(=O)n12)C1(CCCC1)Cc1ccccc1-3	-3.0	?	10.1%	-24.4%	.
CCN(CC)c1ccc(NC(=O)COCc2cc(-c3ccc4c(c3)OCO4)on2)c(C)c1	-17.2	-17.0%	.	-26.3%	-1.5%
O=C(NCc1ccco1)c1ccccc1NS(=O)(=O)c1ccc(Cl)s1	-26.1	-24.2%	3.7%	-10.1%	-19.3%
CCOC(=O)c1cnc2ccc(Cl)cc2c1N1CCN(C)CC1	13.6	.	-8.3%	-13.5%	-2.0%
Clc1ccc2[nH]c3c(NCC4CCCO4)ncnc3c2c1 (centres undefined)	-65.1*	.	.	.	.
